Where “and” joins values, the source holds several entries; their conditions need not be identical. Equal values may be shown once. About 83,000 compounds went through this panel and 20% of them were active in at least one assay; those are over-represented in the sample as a whole.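 Growth was measured after 48 h exposure to one concentration of compound in 96-well plates. Values under 10 count as active.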 Calls of active or inactive are those of the source.
Test system: UACC-62 melanoma
Assay: NCI-60 one-dose screen, 48 h (100 = growth as untreated, 0 = no growth, -100 = all killed)
Conditions: 10 µM unless noted

Row | Structure (SMILES) | growth
1 | COC(=O)/C(=N\NC(=S)NN)C(C(=O)OC)C(=O)C(=O)Nc1cccc(C(F)(F)F)c1 (stereo not drawn) | 98.2% [100 µM] (inactive) and 59.6% [100 µM] (inactive)
2 | COC(=O)c1ccc(NC(=O)O/N=C(\Cl)C(C)C)cc1 | -90.3% [100 µM] (active) and -100% [100 µM] (active)
3 | C=C1C(=O)OC2CC(C)C3(O)CCC(=O)C3(C)CC12 (stereo not drawn) | 9.02% [100 µM] (active) and 6.55% [100 µM] (active)
4 | COC(=O)C(C(=O)C(=O)Nc1c(C)cccc1C(C)(C)C)c1nc2ccc(Cl)cc2[nH]c1=O (stereo not drawn) | 68% [100 µM] (inactive) and 84.1% [100 µM] (inactive)
5 | CCCCC1C(=O)N(c2ccc(S(=O)(=O)Nc3ccccn3)cc2)N(c2ccc(O)c(C(=O)O)c2)C1=O (stereo not drawn) | 105% [100 µM] (inactive) and 96.1% [100 µM] (inactive)
6 | COc1ccc(-c2coc3c4c(ccc3c2=O)OCO4)cc1OC | 43.3% [100 µM] (inactive) and 6.94% [100 µM] (active)
7 | C=C(C)C1CC2(C)C(C)CC(OC(=O)/C(C)=C\C)CC2C(OC(=O)/C(C)=C\C)C1O (stereo not drawn) | 5.5% [100 µM] (active)
8 | CCOC(=O)c1cc(C)nc2c1c(=O)n(-c1ccccc1)c(=O)n2CCCCN1CCN(c2ncccn2)CC1 | 97.1% [100 µM] (inactive) and 82.3% [100 µM] (inactive)
9 | COc1cc([C@H]2OC[C@@H]3C(c4cc(OC)c5c(c4)OCO5)OC[C@H]23)cc(OC)c1OC (stereo partly drawn) | 66.5% [100 µM] (inactive) and 25.8% [100 µM] (inactive)
10 | C[C@@H]1CC[C@H]2C(C)(C)[C@H]3C[C@@]12CC[C@@]3(C)O | 80.1% [100 µM] (inactive) and 6.26% [100 µM] (active)
11 | COc1ccccc1-c1n[nH]c(-c2ccccc2O)n1 | 62.2% [100 µM] (inactive) and 50.3% [100 µM] (inactive)
12 | CC(C)/C(Cl)=N/OC(=O)Nc1cccc(C(F)(F)F)c1 | -93.1% [100 µM] (active) and -100% [100 µM] (active)
13 | Cc1ccc2c(sc(-c3ccc4c(c3)sc(-c3ccc5c(c3)sc(-c3ccc(N(C)C)cc3)[n+]5C)[n+]4C)[n+]2C)c1S(=O)(=O)O (tested in a mixture with another compound) | 48.6% [100 µM] (inactive) and 10.5% [100 µM] (inactive)
14 | O=C(Nc1cccc(NC(=O)C(=O)C2CCC3=C(Sc4ccccc4N3)C2=O)n1)C(=O)C1CCC2=C(Sc3ccccc3N2)C1=O (stereo not drawn) | 50.7% [100 µM] (inactive) and -46.3% [100 µM] (active)
15 | COc1ccc2c(c1)N(C(C)=O)CN1C(=O)CCC21 (stereo not drawn) | 87.4% [100 µM] (inactive) and 102% [100 µM] (inactive)
16 | CC1C2(C)OC(=N)C(C#N)(C(c3cccc([N+](=O)[O-])c3)O2)C1(C#N)C#N (stereo not drawn) | 100% [100 µM] (inactive)
17 | O=C1NC(N/N=C\C(O)C(O)C(O)C(O)CO)=N/C1=C\c1ccc(Cl)cc1 (stereo not drawn) | -24.3% [100 µM] (active) and -100% [100 µM] (active)
18 | Cn1c2c(c3ccccc3c1=O)C(=O)c1ccccc1-2 | 27.3% [100 µM] (inactive) and -100% [100 µM] (active)
19 | C/C(O)=C/c1nc2sc(C)c(C)c2c(=O)s1 | 19.1% [100 µM] (inactive) and 37.1% [100 µM] (inactive)
20 | CCCCCC(O)(CCCCC)CCCCCCCCC1=C(O)c2ccccc2C(=O)C1=O | -74.8% [100 µM] (active) and -14.4% [100 µM] (active)
21 | Cc1ccc(OCC2OC(n3cnc4nc(N)nc(Cl)c43)CC2Oc2ccc(C)cc2)cc1 (stereo not drawn) | 50.4% [100 µM] (inactive) and -64% [100 µM] (active)
22 | COc1cc2c3cc1Oc1c(OC)c(OC)cc4c1C(Cc1ccc(O)c(c1)-c1cc(ccc1OC)CC3N(C)CC2)N(C)CC4 (stereo not drawn) | -88% [100 µM] (active) and -95.6% [100 µM] (active)
23 | C/C(=C\COc1cc(O)c2c(c1)C(=O)c1cc(C)cc(O)c1C2=O)CCC1OC1(C)C (stereo not drawn) | 41.3% [100 µM] (inactive) and 6.17% [100 µM] (active)
